From PubChem BioAssay
Shown are actives, neighbours in structure and some others; about 1.6% of the full set was active somewhere.
HUVEC tox IL1B – HUVEC cytotoxicity counter-screen, IL-1B stimulated | cell count reduction, % at 2 µM | 94,000 compounds, 0.41% hits | HUVEC cell count loss, Hoechst imaging | AID 845;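 active = cell count reduction more than 3 SD above the screen-wide mean, cut at about 70% in these data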;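 also: normalized per plate to untreated control cells as the no-loss baseline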
IL1B NFkB inh – blocks IL-1B driven NFkB nuclear translocation in HUVEC cells; 94,000 compounds, 0.43% hits; HUVEC IL-1B NFkB p65 nuclear translocation imaging; inhibition, % at 2 µM;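 active = inhibition above about 30% together with a positive call from visual inspection of the well image, limit read from the data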;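 also: nuclear over cytoplasmic p65 intensity ratio measured by imaging; 0% = IL-1B stimulated DMSO wells and 100% = unstimulated DMSO wells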
TNFa cytotox – HUVEC cytotoxicity counter-screen, TNF alpha stimulated | HUVEC TNFalpha-stimulated, Hoechst cell count, imaging | cell count reduction, % at 2 µM | 93,000 compounds, 0.17% hits;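 active = cell count reduction exceeding the screen mean by over 5 SD, scaled to untreated wells per plate, cut at about 78% in these data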;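 also: cells counted after 24 h of TNF alpha exposure following the 1 h pretreatment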
E-sel TNF inh – blocks E-selectin expression induced by TNF alpha. HUVEC TNFa-induced E-selectin immunofluorescence, high content. inhibition, % at 2 µM. 120,000 compounds, 0.71% hits. AID 1246;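 active = inhibition above the batch mean plus 3 SD, and confirmed as a hit on visual image review, cut at about 43% in these data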;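 also: 0% = TNF-stimulated DMSO wells and 100% = unstimulated control wells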
IL1B NFkB pot – enhances IL-1B driven NFkB nuclear translocation; HUVEC IL-1B NFkB p65 nuclear translocation imaging; activation, % at 2 µM; 94,000 compounds, 0.3% hits; AID 819;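 active = activation above 40%, about the mean plus 3 SD, also judged a hit on visual image review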;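 also: percent activation is computed from the nuclear over cytoplasmic p65 intensity ratio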
VCAM1 TNFa inh – reduces TNF alpha induced VCAM1 expression in HUVEC. HUVEC TNFa-induced VCAM-1 immunofluorescence, high-content imaging. inhibition, % at 2 µM. 95,000 compounds, 0.48% hits;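 active = inhibition above the batch mean plus 3 SD, with images confirmed as a hit by eye, cut at about 37% in these data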;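 also: 0% = TNF-stimulated DMSO wells and 100% = unstimulated control wells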
Active calls of the source: *.

Cn1c(=O)oc2cc(S(=O)(=O)Nc3ccc4c(c3)OCCO4)ccc21 was read as HUVEC tox IL1B 92*, IL1B NFkB inh 98*, TNFa cytotox -38, E-sel TNF inh -26, IL1B NFkB pot -98 and VCAM1 TNFa inh 2.
`CCCOC(=O)C1C2C=C[C@]3(CN(CCc4ccccc4)C(=O)[C@H]13)O2` (some centres undefined) gave HUVEC tox IL1B -34, IL1B NFkB inh -6, TNFa cytotox 82*, IL1B NFkB pot 6 and VCAM1 TNFa inh 93*.
Cc1cc(NC(=O)Cn2c(=O)c3c(ncn3CC(C)C)n(Cc3ccccc3)c2=O)no1 was read as E-sel TNF inh -30.
CC(C)n1c(SCCCc2ccccc2)nc2c1c(=O)[nH]c(=O)n2C was read as HUVEC tox IL1B 11, IL1B NFkB inh 38*, TNFa cytotox -9, IL1B NFkB pot -38 and VCAM1 TNFa inh 7.
Screening Cc1c(Cl)cccc1-n1c(SCC(=O)N2CCC(C(=O)O)CC2)nnc1-c1ccncc1 returned E-sel TNF inh -45.
For O=C(c1ccccc1C(=O)N1CCN(c2ccccc2F)CC1)N1CCN(c2ccccc2F)CC1 the results were E-sel TNF inh -9.
Cc1noc(C)c1CSc1nc2ccccc2[nH]1 was read as HUVEC tox IL1B 3, IL1B NFkB inh 12, TNFa cytotox -21, E-sel TNF inh -3, IL1B NFkB pot -12 and VCAM1 TNFa inh 6.
`Cn1cc(Cl)c(C(=O)NNC(=S)NCc2ccco2)n1` gave E-sel TNF inh 73*.
Screening CCN(CC)CCCn1c(=S)[nH]c2cc(Cl)ccc2c1=O returned HUVEC tox IL1B 78*, IL1B NFkB inh 0, TNFa cytotox -3, E-sel TNF inh -46, IL1B NFkB pot 0 and VCAM1 TNFa inh 2.
`CS(=O)(=O)C1=NSC2=NC(=O)/C(=C\c3cccn3-c3ccc(Cl)cc3)C(=N)N21` gave E-sel TNF inh 100*.
For O=C(c1cccs1)N1CCN=C1SCc1ccccc1 the results were HUVEC tox IL1B 15, IL1B NFkB inh 2, TNFa cytotox -2, E-sel TNF inh 44*, IL1B NFkB pot -2 and VCAM1 TNFa inh 6.
Screening CCc1ccc(C2CC(c3ccccc3)n3ncnc3N2)cc1 (centres undefined) returned HUVEC tox IL1B 9, IL1B NFkB inh -42, TNFa cytotox -24, E-sel TNF inh -15, IL1B NFkB pot 42* and VCAM1 TNFa inh -3.
CCOC(=O)N1CCN(c2ccc(N3C(=O)CCCC3=O)cc2[N+](=O)[O-])CC1 was read as E-sel TNF inh 12.
For Cc1ccc2[nH]c(=O)c(CN(Cc3ccccc3)Cc3nnnn3C3CCCC3)cc2c1 the results were HUVEC tox IL1B 72*, IL1B NFkB inh 1, TNFa cytotox -4, IL1B NFkB pot -1 and VCAM1 TNFa inh -4.
COP(=O)(OC)c1nc(-c2ccccc2)oc1N1CCOCC1 was read as E-sel TNF inh 13.
For COc1ccc(-c2cc(C(=O)Nc3cc(C)n(Cc4ccc(Cl)cc4)n3)no2)cc1OC the results were HUVEC tox IL1B -6, IL1B NFkB inh 10, TNFa cytotox 59, IL1B NFkB pot -10 and VCAM1 TNFa inh 52*.
Screening CC1(C)Cc2c(cnn2-c2ccccc2)C(=O)/C1=N\NC(=O)c1ccncc1 returned HUVEC tox IL1B -39, IL1B NFkB inh -14, TNFa cytotox -11, E-sel TNF inh -4, IL1B NFkB pot 14 and VCAM1 TNFa inh 19.
For Cn1c(=O)[nH]c(=O)c2c1nc(N1CCCCCC1)n2CC(N)=O the results were HUVEC tox IL1B -25, IL1B NFkB inh 6, TNFa cytotox -9, E-sel TNF inh -42, IL1B NFkB pot -6 and VCAM1 TNFa inh 10.
Screening COc1ccc(S(=O)(=O)N(C)CC(=O)Nc2ccc3c(c2)OCO3)cc1 returned HUVEC tox IL1B -9, IL1B NFkB inh 27, TNFa cytotox -19, E-sel TNF inh 6, IL1B NFkB pot -27 and VCAM1 TNFa inh -5.
COc1ccc(OC)c(NC(=O)COC(=O)/C=C/c2ccc(Cl)cc2)c1 was read as E-sel TNF inh 17.
`COc1ccc(Cl)cc1NC(=S)NCc1ccco1` gave HUVEC tox IL1B -4, IL1B NFkB inh 11, TNFa cytotox 10, E-sel TNF inh 100*, IL1B NFkB pot -11 and VCAM1 TNFa inh 18.
Screening COc1ccc(Cl)c(NC(=O)Nc2c(C)n(-c3ccccc3)c(=O)n2C)c1 returned HUVEC tox IL1B -2, IL1B NFkB inh -13, TNFa cytotox 9, E-sel TNF inh -32, IL1B NFkB pot 13 and VCAM1 TNFa inh 94*.
COc1ccccc1C1C(C(C)=O)=C(C)N=c2s/c(=C\c3cc(OC)c(OC)c(OC)c3)c(=O)n21 (centres undefined) was read as HUVEC tox IL1B 84*, IL1B NFkB inh 98*, TNFa cytotox -23, E-sel TNF inh 0, IL1B NFkB pot -98 and VCAM1 TNFa inh -16.
For COc1ccc(Cl)cc1NC(=S)N(Cc1ccc(C(=O)O)cc1)Cc1ccc(OC)c(OC)c1 the results were E-sel TNF inh 5.
